# Test results taken from the supplement of paper PMC12669032.
# Where “and” joins values, the source holds several entries; their conditions need not be identical. Identical values can stand only once. Values without a mark were called inactive.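 Rule for the calls: active = AUC reduced over 20% with Padj below 0.05 in at least 2 of 3 replicates; inactive = otherwise.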
# Tested on: Bifidobacterium longum subsp. longum
# Experiment: growth AUC relative to DMSO control (median of replicates) (fraction); higher = more growth (less inhibition), active = hit call of the paper
# Settings: 20 µM; 24 h
# In short: (§1)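 In round-bottom 96-well plates sealed with pierced gas-permeable seals, gut bacterial monocultures in mGAM were grown anaerobically at 37 °C from OD600 0.05 with 20 µM compound (1% DMSO). OD600 readings were taken hourly for 24 h, and the minimum OD was set to 0. Area under the growth curve was then normalised to the plate median of solvent-only wells, or to row and column medians on the industrial chemical plate. The value given is the median of three biological replicates grown on separate days.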
row,Compound,growth AUC
1,COP(N)(=O)SC (stereo not drawn),0.989
2,COc1cc(OC)n2nc(S(=O)(=O)Nc3c(Cl)ccc(C)c3Cl)nc2n1,0.976
3,CC(C)N(C(=O)SCC(Cl)=C(Cl)Cl)C(C)C,1.01
4,O=S(=O)(c1ccc(O)cc1)c1ccc(O)cc1,0.949
5,CN(C)NC(=O)CCC(=O)O,1.01
6,CCN(CC)c1nc(C)cc(OP(=S)(OC)OC)n1,0.967
7,Clc1cccc(Cl)c1Cl,1.04
8,CCN(CC)C(=S)[S-].O.O.O.[Na+],0.961
9,C#CCC1=C(C)C(OC(=O)C2C(C=C(C)C)C2(C)C)CC1=O (stereo not drawn),1.02
10,CCOc1ccccc1OS(=O)(=O)NC(=O)Nc1nc(OC)cc(OC)n1,0.967
11,CNC(=O)Oc1cc(C)cc(C(C)C)c1,1.19
12,CCCCN(CC)c1c([N+](=O)[O-])cc(C(F)(F)F)cc1[N+](=O)[O-],1.01
13,O=C(O)CCl,0.938
14,CC[C@H](C)[C@H]1O[C@]2(C=C[C@@H]1C)C[C@@H]1C[C@@H](C/C=C(\C)[C@@H](O[C@H]3C[C@H](OC)[C@@H](O[C@H]4C[C@H](OC)[C@@H](NC)[C@H](C)O4)[C@H](C)O3)[C@@H](C)/C=C/C=C3\CO[C@@H]4[C@H](O)C(C)=C[C@@H](C(=O)O1)[C@]34O)O2.O=C(O)c1ccccc1,0.167 (active)
15,CON(C)C(=O)Nc1ccc(Cl)c(Cl)c1,0.953
16,CCCCOC(=O)[C@@H](C)Oc1ccc(Oc2ccc(C#N)cc2F)cc1,0.984
17,Clc1cc(Cl)c(Cl)c(Cl)c1,1
18,CN(C)C(=O)Nc1cccc(C(F)(F)F)c1,0.961
19,CN(C)C(=O)Nc1cccc(OC(=O)NC(C)(C)C)c1,1.01
20,CCOP(=O)(NC(C)C)Oc1ccc(SC)c(C)c1 (stereo not drawn),1.01

row,Compound,growth AUC
1,ClCC(Br)CBr (stereo not drawn),1
2,O=[N+]([O-])c1c(Cl)c(Cl)cc(Cl)c1Cl,0.98
3,CCS(=O)c1c(C#N)nn(-c2c(Cl)cc(C(F)(F)F)cc2Cl)c1N (stereo not drawn),1.01
4,CNC(=O)Oc1cccc2c1OC(C)(C)C2O (stereo not drawn),0.967
5,CCOP(=O)(SC(C)CC)N1CCSC1=O (stereo not drawn),1.02
6,CCOP(=O)(OCC)ON1C(=O)c2cccc3cccc(c23)C1=O,1.05
7,O=C(O)C(F)(F)C(F)(F)C(F)(F)C(F)(F)C(F)(F)C(F)(F)F,1.04
8,O=S1OC[C@@H]2[C@H](CO1)[C@]1(Cl)C(Cl)=C(Cl)[C@@]2(Cl)C1(Cl)Cl (stereo partly drawn),0.963 and 0.916
9,O=C(O)c1ccccc1C(=O)Nc1cccc2ccccc12,1.03
10,CCCCN(CCCC)SN(C)C(=O)Oc1cccc2c1OC(C)(C)C2,0.972
11,C[n+]1ccc(-c2cc[n+](C)cc2)cc1.O.[Cl-].[Cl-],1.02
12,CCC(C)(CC)c1cc(NC(=O)c2c(OC)cccc2OC)on1,1.04
13,CNC(=O)Oc1cc(C)c(SC)c(C)c1,1.34
14,COC(=O)C(C)(Cl)Cl,1.02
15,Cc1cc(Cl)ccc1N=CN(C)C,0.981
16,Nc1cc(Cl)cc(Cl)c1,1.08
17,CCCCCCCCCc1ccc(O)cc1,0.929
18,COc1c(Cl)ccc(Cl)c1Cl,1.04
19,CC(C)(C)c1cc([N+](=O)[O-])cc([N+](=O)[O-])c1O,0.964

# Tested on: Clostridium difficile
# Experiment: as above
# Settings: 20 µM; 24 h
# In short: as §1
row,Compound,growth AUC
1,COP(N)(=O)SC (stereo not drawn),1.03
2,COc1cc(OC)n2nc(S(=O)(=O)Nc3c(Cl)ccc(C)c3Cl)nc2n1,1.08
3,CC(C)N(C(=O)SCC(Cl)=C(Cl)Cl)C(C)C,0.994
4,O=S(=O)(c1ccc(O)cc1)c1ccc(O)cc1,0.997
5,CN(C)NC(=O)CCC(=O)O,0.991
6,CCN(CC)c1nc(C)cc(OP(=S)(OC)OC)n1,1.02
7,Clc1cccc(Cl)c1Cl,0.996
8,CCN(CC)C(=S)[S-].O.O.O.[Na+],1.04
9,C#CCC1=C(C)C(OC(=O)C2C(C=C(C)C)C2(C)C)CC1=O (stereo not drawn),0.969
10,CCOc1ccccc1OS(=O)(=O)NC(=O)Nc1nc(OC)cc(OC)n1,1.13
11,CNC(=O)Oc1cc(C)cc(C(C)C)c1,0.93
12,CCCCN(CC)c1c([N+](=O)[O-])cc(C(F)(F)F)cc1[N+](=O)[O-],1.11
13,O=C(O)CCl,0.995
14,CC[C@H](C)[C@H]1O[C@]2(C=C[C@@H]1C)C[C@@H]1C[C@@H](C/C=C(\C)[C@@H](O[C@H]3C[C@H](OC)[C@@H](O[C@H]4C[C@H](OC)[C@@H](NC)[C@H](C)O4)[C@H](C)O3)[C@@H](C)/C=C/C=C3\CO[C@@H]4[C@H](O)C(C)=C[C@@H](C(=O)O1)[C@]34O)O2.O=C(O)c1ccccc1,0.781
15,CON(C)C(=O)Nc1ccc(Cl)c(Cl)c1,0.999
16,CCCCOC(=O)[C@@H](C)Oc1ccc(Oc2ccc(C#N)cc2F)cc1,0.981
17,Clc1cc(Cl)c(Cl)c(Cl)c1,0.977
18,CN(C)C(=O)Nc1cccc(C(F)(F)F)c1,1.02
19,CN(C)C(=O)Nc1cccc(OC(=O)NC(C)(C)C)c1,0.928
20,CCOP(=O)(NC(C)C)Oc1ccc(SC)c(C)c1 (stereo not drawn),0.976

row,Compound,growth AUC
1,ClCC(Br)CBr (stereo not drawn),1
2,O=[N+]([O-])c1c(Cl)c(Cl)cc(Cl)c1Cl,1.02
3,CCS(=O)c1c(C#N)nn(-c2c(Cl)cc(C(F)(F)F)cc2Cl)c1N (stereo not drawn),1.02
4,CNC(=O)Oc1cccc2c1OC(C)(C)C2O (stereo not drawn),1.03
5,CCOP(=O)(SC(C)CC)N1CCSC1=O (stereo not drawn),1.02
6,CCOP(=O)(OCC)ON1C(=O)c2cccc3cccc(c23)C1=O,0.946
7,O=C(O)C(F)(F)C(F)(F)C(F)(F)C(F)(F)C(F)(F)C(F)(F)F,1
8,O=S1OC[C@@H]2[C@H](CO1)[C@]1(Cl)C(Cl)=C(Cl)[C@@]2(Cl)C1(Cl)Cl (stereo partly drawn),0.98 and 0.994
9,O=C(O)c1ccccc1C(=O)Nc1cccc2ccccc12,1.01
10,CCCCN(CCCC)SN(C)C(=O)Oc1cccc2c1OC(C)(C)C2,1.02
11,C[n+]1ccc(-c2cc[n+](C)cc2)cc1.O.[Cl-].[Cl-],0.947
12,CCC(C)(CC)c1cc(NC(=O)c2c(OC)cccc2OC)on1,1
13,CNC(=O)Oc1cc(C)c(SC)c(C)c1,1.01
14,COC(=O)C(C)(Cl)Cl,1.01
15,Cc1cc(Cl)ccc1N=CN(C)C,0.998
16,Nc1cc(Cl)cc(Cl)c1,1
17,CCCCCCCCCc1ccc(O)cc1,1.03
18,COc1c(Cl)ccc(Cl)c1Cl,1.01
19,CC(C)(C)c1cc([N+](=O)[O-])cc([N+](=O)[O-])c1O,0.885
